Here are results for 71 molecules from PubChem BioAssay AID651658 (Broad Institute, 2012).

In all, about 340,000 compounds went through this assay and about 5,100 (1.5%) were called active. This is one part of a sample in which actives are shown more often than they occur. Values without a mark were called inactive.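 The calls were made as follows: active = mean Tm shift, scaled 0 neutral to 100 positive control, at about 1.3% or above, every replicate too (limit read from the data); inconclusive = no clear call, values can overlap the other calls; inactive = the rest.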

In the assay the target is Fibroblast growth factor 22 (Homo sapiens) (UniProt Q9HCT0). The assay is described as follows: FGF22 ligand-induced thermal stabilization – biophysical, thermal shift, single point, FGF22 synaptogenesis inhibitor project, primary screen (AID 651658). Conditions: recombinant FGF22 thermal shift, SYPRO orange fluorescence; at 9.99 µM; active compounds read high; percent of sucrose octasulfate shift, DMSO zero.
Fibroblast growth factor 22 (Homo sapiens), sequence (Q9HCT0 whole entry, looked up): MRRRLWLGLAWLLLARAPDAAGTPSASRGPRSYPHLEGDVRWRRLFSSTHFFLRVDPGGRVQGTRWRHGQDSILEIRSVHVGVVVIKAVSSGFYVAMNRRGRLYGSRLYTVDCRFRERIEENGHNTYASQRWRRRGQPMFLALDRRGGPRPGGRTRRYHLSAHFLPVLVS
For the molecule `O=C(N[C@H]1CC[C@@H](CCNS(=O)(=O)c2cccc(Cl)c2)O[C@@H]1CO)c1ccccc1`, the activity (Tm shift, normalised) was -0.047%. Under `COc1ccc(S(=O)(=O)N(C)C[C@@H]2Oc3ccc(NC(=O)CCN4CCOCC4)cc3CC(=O)N([C@@H](C)CO)C[C@@H]2C)cc1` stands -0.109%; under `COCCNC(=O)C[C@H]1C=C[C@@H](NS(=O)(=O)c2ccc(C)cc2)[C@@H](CO)O1`, -0.463%; under `CCN(C[C@H]1N[C@@](CC)(C(=O)OC)[C@H]2C(=O)N(C)C(=O)[C@@H]12)C(=O)Nc1ccc(F)cc1`, -0.067%. Consider `CCCNC(=O)C[C@H]1CC[C@@H]2[C@H](COC[C@H](O)CN2S(=O)(=O)c2ccccc2F)O1`, for which the activity (Tm shift, normalised) was -0.049%. With `Cc1cc(C)n(-c2ccc3nncn3n2)n1`, the activity (Tm shift, normalised) was 43.4% (active). With `CCCNC(=O)C[C@@H]1C[C@H]2c3cc(NC(=O)Nc4ccccc4F)ccc3O[C@H]2[C@H](CO)O1` the figure was -0.607%. With `COc1cccc(CNC(=O)C[C@@H]2CC[C@H]3[C@@H](COc4ccc(NC(=O)c5cccs5)cc4C(=O)N3C)O2)c1` the figure was 0.125%; with `OC[C@H]1[C@H](c2ccc(-c3ccccc3F)cc2)[C@H]2CN(Cc3cncnc3)CCCCN21`, 0.4%; with `CC(C)c1ccc(OCC(O)CN2CCN(c3ccccn3)CC2)cc1` (stereo unspecified), -0.21%. With `C[C@H]1CN([C@@H](C)CO)C(=O)Cc2cc(NC(=O)Cn3cnnn3)ccc2O[C@H]1CN(C)Cc1ccc(C(=O)O)cc1` the figure was -0.049%; with `CCC(=O)Nc1ccc2c(c1)OC[C@H](C)N(C(=O)Cc1cccnc1)C[C@@H](C)[C@@H](OC)CN(C)C2=O`, -0.218%; with `COc1ccc(C(=O)CSc2nnnn2C)c(OC)c1`, 43% (active). As to `OC(COc1ccccc1)CN1CCN(c2cccc(Cl)c2)CC1` (stereo unspecified), the activity (Tm shift, normalised) was 0.055%. `CCCC(=O)Nc1ccc2c(c1)OC[C@H](C)N(CCC)C[C@@H](C)[C@@H](OC)CN(C)C2=O`: the activity (Tm shift, normalised) was 0.113%. With `COC(=O)C1=C(C)N(C)C(=O)NC1c1ccc([N+](=O)[O-])o1` (stereo unspecified) the figure was 43.8% (active); with `O=C(C[C@@H]1CC[C@@H]2[C@H](COC[C@H](O)CN2S(=O)(=O)c2ccc(Oc3ccccc3)cc2)O1)NCCN1CCCCC1`, 0.107%. Under `Cc1noc(C)c1NC(=O)N(C)C[C@H]1OCCCC[C@H](C)Oc2ccc(NC(=O)Nc3ccc4c(c3)OCO4)cc2C(=O)N([C@H](C)CO)C[C@@H]1C` stands -0.482%; under `O=C(C[C@H]1C[C@H]2c3cc(NC(=O)CC4CC4)ccc3O[C@H]2[C@H](CO)O1)NCc1ccccn1`, 0.96%; under `O=C(Nc1ccccc1Cl)N1CCN(c2ccc3nncn3n2)CC1`, 0.014%. With `C[C@@H]1CN([C@@H](C)CO)C(=O)Cc2cc(NC(=O)Nc3cccc4ccccc34)ccc2O[C@H]1CN(C)CC1CCCCC1` the figure was 0.094%. As to `CCC(=O)N1[C@@H](CO)[C@@H]2c3ccccc3N(C(=O)c3cnccn3)C[C@@H]21`, the activity (Tm shift, normalised) is -0.28%. Under `CC(C)NC(=O)Nc1ccc2c(c1)C(=O)N([C@H](C)CO)C[C@@H](C)[C@@H](CN(C)Cc1ccncc1)O2` stands 0.001%; under `NS(=O)(=O)c1ccc(NC(=O)COC(=O)CCc2c[nH]c3ccccc23)cc1`, 43.3% (active). Regarding `Cc1ccc(C(=O)NC(=S)Nc2ccc(N3CCOCC3)cc2)cc1`, the activity (Tm shift, normalised) is -0.25%. With `Clc1cc(-c2ccc(/C=N/n3cnnc3)o2)ccc1Br` the figure was 43.6% (active). Under `O=C(C[C@H]1C[C@H]2c3cc(NC(=O)Nc4ccc(C(F)(F)F)cc4)ccc3O[C@H]2[C@@H](CO)O1)NCCc1ccccc1` stands 0.15%; under `CCC(=O)N1[C@@H](CO)[C@@H](c2ccc(C3=CCCC3)cc2)C12CN(C(=O)COC)C2`, 0.109%. With `C[C@H]1CN([C@@H](C)CO)C(=O)Cc2cc(NC(=O)Cc3cn(C)c4ccccc34)ccc2O[C@H]1CN(C)Cc1ccccc1` the figure was 1.01%; with `COc1ccc(CCNC(=O)c2c(C)nn(-c3ccccc3)c2Cl)cc1`, 0.155%.

Turning to `CCc1noc(C)c1C(=O)OCC(=O)c1ccc(NC(=O)CC(C)C)cc1`, the activity (Tm shift, normalised) was -0.332%. With `CC(=O)c1c(-c2ccccc2)c2ccccc2[nH]c1=O` the figure was 43.2% (active); with `C[C@@H]1CN([C@@H](C)CO)S(=O)(=O)c2ccc(C#C[C@@H](C)O)cc2O[C@@H]1CN(C)C(=O)CN(C)C`, -0.212%.

As to `CCc1nnc(NS(=O)(=O)c2ccc(NC(=S)NC(=O)c3cccs3)cc2)s1`, the activity (Tm shift, normalised) is 0.364%. Consider `Cc1cc(NS(=O)(=O)c2ccc(NC(=O)c3cccc(OC(F)F)c3)cc2)nc(C)n1`, for which the activity (Tm shift, normalised) was 0.163%. Under `Cc1c(/C=N\NC(=O)c2cc3ccccc3o2)c2ccccc2n1C` stands 0.961%; under `C[C@H]1CN([C@@H](C)CO)C(=O)c2cc(-c3ccccc3)cnc2O[C@H]1CN(C)C(=O)C1CCOCC1`, 0.036%. With `O=C(COC(=O)/C=C/c1ccc(Cl)cc1)NC1CCS(=O)(=O)C1` (stereo unspecified) the figure was 0.02%; with `CCCc1cc(=O)[nH]c(SCC(=O)Nc2ccc(C(=O)Nc3ccccc3OC)cc2)n1`, -0.412%; with `CO[C@H]1CN(C)C(=O)c2ccc(NC(=O)C3CCCC3)cc2OC[C@H](C)N(C(=O)CC2CC2)C[C@@H]1C`, 0.031%. Under `CN(c1ccc2nc3ccccc3c(=O)n2n1)C1CCCCC1` stands 43.9% (active); under `COc1ccc(NC(=O)N(C)C[C@@H]2OCCCC[C@@H](C)Oc3ccc(NC(=O)C4CCCCC4)cc3C(=O)N([C@@H](C)CO)C[C@@H]2C)cc1`, -0.291%. As to `Cc1cc(C)cc(OCC(=O)NC(C)c2ccccc2)c1` (stereo unspecified), the activity (Tm shift, normalised) is 0.179%. With `COc1ccc(S(=O)(=O)N[C@@H]2CC[C@@H](CC(=O)N3CCC(Cc4ccccc4)CC3)O[C@@H]2CO)cc1` the figure was 0.502%; with `O=C(Nc1ccccc1)Nc1nc2ccccc2s1`, 43.2% (active); with `C[C@H](CO)N1C[C@H](C)[C@H](CN(C)C(=O)Nc2ccc3c(c2)OCO3)Oc2cc(C#Cc3ccncc3)ccc2S1(=O)=O`, -0.273%. Under `C[C@H](CO)N1C[C@H](C)[C@H](CN(C)Cc2ccncc2)Oc2ncc(C#CCC3CCCCC3)cc2C1=O` stands -0.367%; under `CN(C)CC(=O)Nc1ccc2c(c1)[C@H]1C[C@H](CC(=O)NCc3ccccn3)O[C@@H](CO)[C@H]1O2`, -0.026%.

With `COc1cc(C(=O)NCC2(c3ccccc3)CCCC2)ccc1OC(C)C`, the activity (Tm shift, normalised) is -0.207%. Under `Cc1ccn2c(=O)c(NC(=O)c3cccc4ccccc34)c(C)nc2c1` stands -0.089%. With `N#Cc1c(NC(=O)C2CCCO2)sc2c1CCCCC2` (stereo unspecified), the activity (Tm shift, normalised) is 0.476%.

For the molecule `CC(C)(C)C(=O)NCCCNc1ccc([N+](=O)[O-])cc1`, the activity (Tm shift, normalised) was 43.5% (active). Under `Cc1ccc(S(=O)(=O)N(C)C)cc1NC(=O)c1ccccc1Br` stands -0.075%. Under `COc1ccccc1NC(=O)CN(c1ccccc1OC)S(=O)(=O)c1ccccc1` stands -0.013%. As for `CCC(=O)Nc1ccc2c(c1)C(=O)N(C)C[C@H](OC)[C@H](C)CN(C(=O)c1ccccn1)[C@@H](C)CO2`, the activity (Tm shift, normalised) was 0.116%.

Take `Cc1cc(C)cc(OCC(=O)NNC(=O)CCN2C(=O)c3ccccc3C2=O)c1`: the activity (Tm shift, normalised) is 43.2% (active). With `Cc1ccnc(NC(=O)CCNS(=O)(=O)c2ccc(C)c(C)c2)c1` the figure was -0.078%. With `O=C(C1CCOCC1)N1CC2(C1)[C@H](c1ccccc1)[C@H](CO)N2Cc1ccc(Cl)cc1` the figure was -0.232%; with `CC(C)CC#Cc1cnc2c(c1)C(=O)N([C@H](C)CO)C[C@H](C)[C@@H](CN(C)Cc1ccccc1)O2`, 0.063%.

In the case of `CCC1(C)COC(c2ccc(OC)c(OC)c2)OC1` (stereo unspecified), the activity (Tm shift, normalised) was -0.154%. With `COc1ccccc1C(=O)Nc1ccccc1C(=O)Nc1ccccc1` the figure was -0.098%. With `Cc1nonc1C1CCCN1Cc1nc(-c2ccc(F)cc2F)oc1C` (stereo unspecified) the figure was 43.2% (active); with `COc1cc(C(=O)N2CCN(C/C=C/c3ccccc3)CC2)cc(OC)c1C`, 0.444%. Regarding `COc1ccc(NC(=O)Nc2ccc3c(c2)C(=O)N([C@H](C)CO)C[C@@H](C)[C@H](CN(C)CC2CCCCC2)OCCCC[C@@H](C)O3)cc1`, the activity (Tm shift, normalised) is -0.629%. Under `CCCNC(=O)N1CC2(CN(C(=O)c3cnccn3)C2)c2c([nH]c3cc(OC)ccc23)[C@@H]1CO` stands 0.028%.

With `Cc1ccc(CS(=O)(=O)CCC(=O)NCc2ccc(F)cc2)cc1`, the activity (Tm shift, normalised) was -0.138%.

`CCOc1ccc(CCNC(=O)Nc2ccccc2)cc1OCC`: the activity (Tm shift, normalised) was -0.025%. With `COC(=O)c1ccc(CN2CCN(CCCc3ccccc3)C(CCO)C2)cc1` (stereo unspecified) the figure was 43.7% (active); with `CC(C)NC(=O)Nc1ccc2c(c1)C(=O)N([C@H](C)CO)C[C@@H](C)[C@@H](CN(C)S(=O)(=O)c1ccc(Cl)cc1)OCCCC[C@H](C)O2`, -0.402%; with `Cc1ccc(S(=O)(=O)NCCC(=O)Nc2ccc(C)c(Cl)c2)cc1C`, 1.75% (active). With `CNC(=O)C[C@@H]1CC[C@@H]2[C@@H](COc3ccc(NC(=O)c4ccc5c(c4)OCO5)cc3C(=O)N2C)O1` the figure was -0.015%.
